This note sets out measurements from PubChem BioAssay (EPA / NIEHS).

“And” between values parts separate entries of the source, which are not always exact repeats. Equal values may be shown once. Results filed as inconclusive are left out. Some structures have more than one record in an assay (separate samples or runs), and their calls can disagree. The source made the active and inactive calls. How the source made its calls, unless noted: active means hit-call score of the fitted dose curve at least 0.9, where 1 is the maximum; inactive means score below 0.9.

The term AC50 denotes the midpoint of the concentration-response curve, whichever way the signal moves.

Experiment [1] in a line: IUF_NPC1_viability_72hr: Viability Assessment at 72 hours in the Leibniz Research Institute for Environmental Medicine (IUF) Neural Progenitor Cell Proliferation Assay (NPC1) (AID 2284209). The procedure, abridged: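 Three-day continuous exposure of human neural progenitor spheres under EGF/FGF-driven proliferation; cell viability scored by alamar blue signal versus DMSO.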

The nature of experiment [2]: CCTE_Mundy_HCI_Cortical_Synap_Neur_Matur_NeuriteSpotCountPerNeuriteLength: CCTE's Synaptogenesis and Neurite Maturation Assay in rat cortical cells for Neurite Spot Count per Neurite Length, Mundy Lab (AID 2284210). In a few lines: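 Synaptophysin spots per unit neurite length, measured by automated imaging of MAP2/synaptophysin/Hoechst-stained neurons. Cultures from rat cortex received chemical at DIV 7 with media change through DIV 12; glial growth arrested by AraC at DIV 5; DMSO baseline.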

A short description of experiment [3]: CCTE_Mundy_HCI_Cortical_Synap_Neur_Matur_BPCount: CCTE's Synaptogenesis and Neurite Maturation Assay in rat cortical cells for Branch Point Count, Mundy Lab (AID 2284211). In a few lines:
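In this multiplexed morphology assay, cortical cells from rat receive chemicals at DIV 7 and are fixed at DIV 12, then immunostained and imaged; branch points are counted, with DMSO as baseline.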

Experiment [4] is described as follows: CCTE_Mundy_HCI_Cortical_NOG_NeuriteLength: CCTE's Neurite Outgrowth Assay in rat cortical cells for Neurite Length, Mundy Lab (AID 2284213).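 On AC50: neurites imaged about 48 to 50 h after chemical exposure began.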 The procedure, abridged: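 First, rat primary cortical cells were plated and, 2 h later, given test chemical as a 1/10 dilution. Finally, βIII-tubulin immunostaining enabled automated imaging of neurite length.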
A short description of experiment [5]: CCTE_Mundy_HCI_Cortical_Synap_Neur_Matur_NeuriteLength: CCTE's Synaptogenesis and Neurite Maturation Assay in rat cortical cells for Neurite Length, Mundy Lab (AID 2284214). In a few lines:
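DMSO-normalised neurite length, from high-content imaging of anti-MAP2-stained rat cortical cells fixed at DIV 12. Glia were suppressed with AraC (DIV 5) before chemical exposure from DIV 7.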

Experiment [6] in a line: CCTE_Mundy_HCI_Cortical_Synap_Neur_Matur_NeuriteSpotCountPerNeuron: CCTE's Synaptogenesis and Neurite Maturation Assay in rat cortical cells for Neurite Spot Count per Neuron Count, Mundy Lab (AID 2284215). The procedure, abridged: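 High-content imaging counts synaptophysin puncta along MAP2-labelled neurites per neuron after chemical exposure of rat cortical cells from DIV 7 to termination at DIV 12 (AraC added DIV 5). Loss of signal relative to DMSO.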

The nature of experiment [7]: CCTE_Mundy_HCI_Cortical_Synap_Neur_Matur_SynapseCount: CCTE's Synaptogenesis and Neurite Maturation Assay in rat cortical cells for Synapse Count, Mundy Lab (AID 2284218). The procedure, abridged: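 Endpoint: synapses/neuron by HCI (synaptophysin puncta on MAP2-labelled neurites, Hoechst nuclei). Rat primary cortical cells, AraC DIV 5, dosed DIV 7, fixed DIV 12; DMSO negative control.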

Experiment [8] in a line: CCTE_Mundy_HCI_Cortical_Synap_Neur_Matur_NeuriteCount: CCTE's Synaptogenesis and Neurite Maturation Assay in rat cortical cells for Neurite Count, Mundy Lab (AID 2284222). The procedure, abridged:
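Chemical exposure runs DIV 7–12 in rat cortical cultures, glia suppressed by AraC at DIV 5; measurement is at DIV 12. Imaging-derived neurite counts are fitted against DMSO baseline.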

Experiment [9] is described as follows: CCTE_Mundy_HCI_Cortical_Synap_Neur_Matur_CellBodySpotCount: CCTE's Synaptogenesis and Neurite Maturation Assay in rat cortical cells for Cell Body Spot Count, Mundy Lab (AID 2284223). The procedure, abridged:
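High-content imaging counts synaptophysin puncta on neuronal cell bodies per neuron after MAP2/synaptophysin immunostaining. Rat primary cortical cells, glia arrested with AraC at DIV 5, were exposed DIV 7–12; signal decrease measured against DMSO.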

Experiment [10] is described as follows: TAMU_PeakParms_SingleDonor1434_Chronotropy: Texas A&M University (TAMU) 1.5-hr Human Induced Pluripotent Stem Cell (iPSC)-derived Cardiomyocytes Calcium (Ca+2) Flux Assay for Cardiotoxicity: Chronotropy (changes in peak frequency) (AID 2284217). The following applies: actives raise or lower the signal. The procedure, abridged: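 Beat frequency of single-donor iPSC cardiomyocytes was recorded through a calcium-sensitive dye 1.5 hours after exposure to four concentrations up to 100 uM. An EC05 point of departure was derived.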

A short description of experiment [11]: CCTE_Mundy_HCI_hN2_NOG_NeuriteLength: CCTE's Neurite Outgrowth Assay in human hN2 cells for Neurite Length, Mundy Lab (AID 2284220; active means hit-call score of the fitted dose curve at least 0.9, where 1 is the maximum). The procedure, abridged: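 Plate hNP1-derived neurons, then add chemical 2 h later as a 1/10 dilution. Stain with anti-βIII-tubulin then Alexa Fluor-488 secondary, and image automatically to measure neurite length.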
Experiment [12] is described as follows: CCTE_Mundy_HCI_hNP1_Pro_ResponderAvgInten: CCTE's Proliferation Assay in human neuroprogenitor cells, Mundy Lab (AID 2284224; active means hit-call score of the fitted dose curve at least 0.9, where 1 is the maximum;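 further: human neural progenitor cells hNP1 derived from WA09 embryonic stem cells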). In a few lines:
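Proliferation was scored as BrdU labelling intensity in human neural progenitors derived from WA09 embryonic cells, measured 26.25 hours after chemical dosing. Activity was fitted relative to DMSO.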

The nature of experiment [13]: BSK_BT_PBMCCytotoxicity: PBMC Cytotoxicity Assessment in the BioMAP Diversity Plus: BT Assay (AID 2284225).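 Further: PBMC viability measured by Alamar Blue dye reduction fluorescence.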 The following applies: primary human B cells with PBMC. In a few lines: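 Primary human co-culture of B cells and PBMC, pre-dosed 1 h then activated with SEB and TSST-1. Cytotoxicity is taken from Alamar Blue dye reduction, added for 6 h at the end of a 90 h incubation.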

Read-out in experiment [14]: Secreted IgG (sIgG), gene 3500
The experiment can be described thus: BSK_BT_sIgG: BioMAP Diversity Plus: BT Assay for Secreted IgG (sIgG) Biomarker Activity (AID 2284226). The following applies: primary human B cells with PBMC. The procedure, abridged:
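In this multiplexed co-culture system, ELISA quantifies sIgG 24 h post-treatment. Endpoint analysis uses positive fitting direction, DMSO negative control.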

Experiment [15] in a line: BSK_BT_Bcell_Proliferation: Viability Assessment in the BioMAP Diversity Plus: BT Assay for B cell Proliferation (AID 2284227). Particulars: primary human B cells with PBMC. In a few lines:
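SRB-based protein staining (0.1% SRB after 10% TCA fixation, 560 nm) quantifies proliferation in human B cells co-cultured with PBMC, 72 h post-dosing, with signal gain scored relative to DMSO negative control.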

Read-out in experiment [16]: Interleukin 6 (IL6), IL6 (gene 3569)
The experiment in a line: BSK_BT_xIL6: BioMAP Diversity Plus: BT Assay for Interleukin 6 (IL6) Biomarker Activity (AID 2284228). Particulars: primary human B cells with PBMC. The procedure, abridged: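 Secreted IL-6 in the primary human B cell plus PBMC system, measured by Luminex at 24 h post-chemical, DMSO as baseline. Alamar Blue viability: 75,000 cells/well, chemical 1 h before SEB/TSST-1 (20 ng/mL each), 90 h, then 6 h dye.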

Read-out in experiment [17]: Interleukin 17A (IL17A), IL17A (gene 3605)
The experiment can be described thus: BSK_BT_xIL17A: BioMAP Diversity Plus: BT Assay for Interleukin 17A (IL17A) Biomarker Activity (AID 2284229). The following applies: primary human B cells with PBMC. The procedure, abridged:
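Luminex xMAP quantification of secreted IL-17A after 24 h chemical exposure of a primary human B cell/PBMC co-culture. Signal increases fitted relative to DMSO negative control.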

Read-out in experiment [18]: Tumor necrosis factor (Homo sapiens) (UniProt P01375)
The experiment in a line: BSK_BT_xTNFa: BioMAP Diversity Plus: BT Assay for Tumor necrosis factor alpha (TNF-alpha) Biomarker Activity (AID 2284230). Particulars: primary human B cells with PBMC. The procedure, abridged:
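Compounds were added to a B cell plus PBMC co-culture, and after 24 h secreted TNF-alpha was quantified with Luminex xMAP technology, with responses fitted upward from the DMSO control.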

The nature of experiment [19]: CCTE_Mundy_HCI_hN2_NOG_NeuriteCount: CCTE's Neurite Outgrowth Assay in human hN2 cells for Neurite Count, Mundy Lab (AID 2284219; active means hit-call score of the fitted dose curve at least 0.9, where 1 is the maximum). The procedure, abridged: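 In this morphology assay, hNP1-derived neurons received test chemical 2 h post-plating and were fixed two days later in warm paraformaldehyde/sucrose containing Hoechst 33342. Neurites, labelled by rabbit anti-βIII-tubulin (1:800) and Alexa Fluor-488 (1:500), were counted automatically.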

A short description of experiment [20]: CCTE_Mundy_HCI_hN2_NOG_NeuronCount: CCTE's Neurite Outgrowth Assay in human hN2 cells for Neuron Count, Mundy Lab (AID 2284221; active means hit-call score of the fitted dose curve at least 0.9, where 1 is the maximum). The procedure, abridged: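 Read-out is the number of betaIII-tubulin-positive neurons imaged by automated high-content analysis, with DMSO as negative control.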

Tumor necrosis factor (Homo sapiens), sequence (P01375 whole entry, looked up): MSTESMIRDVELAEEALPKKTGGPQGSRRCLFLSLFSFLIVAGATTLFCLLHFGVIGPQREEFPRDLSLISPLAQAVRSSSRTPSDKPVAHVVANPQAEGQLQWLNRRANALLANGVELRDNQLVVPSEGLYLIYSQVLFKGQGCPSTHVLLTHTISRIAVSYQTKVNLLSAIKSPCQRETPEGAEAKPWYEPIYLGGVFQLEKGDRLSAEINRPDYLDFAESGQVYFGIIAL

As for `CNC(=O)Oc1cccc2c1OC(C)(C)C2`, the result in experiment [1], in experiment [2], in [3], in [4], in experiment [5] and in [6] was inactive. The call in [7], in [8] and in experiment [9] was inactive.
For the compound `CC(C)(C)C(O)(CCc1ccc(Cl)cc1)Cn1cncn1` (configuration not stated), the values for the AC50 in experiment [1], in experiment [3] and in experiment [5] were 0.439 µM (active), 11.2 µM (active) and 10.2 µM (active), respectively. Moreover, the compound was called inactive in experiment [2], in experiment [4], in experiment [6], in experiment [10], in experiment [7] and in experiment [11]. Moreover, the call in experiment [8], in [9] and in [12] was inactive.
Take `CCNS(=O)(=O)C(F)(F)C(F)(F)C(F)(F)C(F)(F)C(F)(F)C(F)(F)C(F)(F)C(F)(F)F`: the result in experiment [13], in experiment [15], in experiment [16], in experiment [17] and in experiment [18] was inactive. Moreover, the AC50 was 22.5 µM (active) and 30 µM (active) in experiment [14]; 19.1 µM (active) in experiment [17].
Consider `CCCCCCCCn1sccc1=O`, for which the result in experiment [10] was inactive.
Consider `CC(C)COC(=O)c1ccccc1C(=O)OCC(C)C`, for which the compound was called inactive in [1], in [4] and in experiment [12]. Further, the AC50 in experiment [2] was 87.9 µM (active); in experiment [3] it was 76.7 µM (active); in experiment [5] it was 80.2 µM (active); in experiment [6], 77.8 µM (active); in [7] it was 79.6 µM (active); in [8], 88.7 µM (active). In [9], the AC50 is 83.8 µM (active).
As to `ClC1=C(Cl)C2(Cl)C3C(Cl)C=CC3C1(Cl)C2(Cl)Cl` (configuration not stated), the call in [2] and in experiment [10] was inactive. Besides, the AC50 in experiment [3] is 13.3 µM (active); in [4] it was 22.5 µM (active); in experiment [5], 13.4 µM (active); in experiment [6], 10.5 µM (active); in [7], 10.6 µM (active); in experiment [19] it was 5 µM (active). The AC50 in experiment [11] is 4.18 µM (active); in experiment [20] it was 2.86 µM (active); in experiment [8] it was 14.9 µM (active); in [9] it was 12.4 µM (active); in experiment [12], 13.4 µM (active).
Take `Nc1cc(Cl)cc(C(=O)O)c1Cl`: the call in experiment [2], in experiment [3], in [4], in [5], in experiment [6] and in experiment [7] was inactive. For the same compound, the compound was classed as inactive in experiment [19], in [11], in experiment [20], in [8] and in [9].
Regarding `[O-][Cl+]O`, the call in experiment [1], in experiment [2], in [3], in [4], in [5] and in experiment [6] was inactive. Moreover, the result in experiment [7], in experiment [8] and in experiment [9] was inactive.
